The values that follow come from PubChem BioAssay (Tox21).

A short description of assay [1]: qHTS RealTime-Glo MT Cell Viability Assay in HEK293 cells - 0 hour (AID 1224880). Further: top concentration of the series differs between compounds; nearly all actives have a fitted effect of over 45% in size. An outline of the steps: (§1)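 HEK293 + NanoLuc + prosubstrate, 600 cells/well; 5 h, 37 C/5% CO2; compound 23 nL in DMSO by pintool; 37 C; luminescence read at 0, 8, 16, 24, 32 and 40 h time points.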
A short description of assay [2]: A CellTox Green Cytotoxicity Assay to monitor cytotoxicity in HEK293 cells - 32 hour (AID 1224881). Further: nearly all actives have a fitted effect of over 40% in size. Put shortly:
(§2)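 Tox21 screen in HEK293: membrane-impermeant cyanine dye fluoresces on binding dead-cell DNA; compound pinned 5 h post-seeding, plates held at 37 C, signal read repeatedly through 40 h.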

The nature of assay [3]: A CellTox Green Cytotoxicity Assay to monitor cytotoxicity in HepG2 cells - 0 hour (AID 1224882). Further: nearly all actives have a fitted effect of over 35% in size. Put shortly:
(§3)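 Measurements at 0, 8, 16, 24, 32 and 40 h of treatment captured CellTox Green fluorescence in HepG2 cells that had been co-plated with reagent and preincubated 5 h at 37 C/5% CO2.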

Assay [4] is described as follows: A CellTox Green Cytotoxicity Assay to monitor cytotoxicity in HEK293 cells - 8 hour (AID 1224884). Further: nearly all actives have a fitted effect of over 35% in size. An outline of the steps:
as §2

A short description of assay [5]: qHTS RealTime-Glo MT Cell Viability Assay in HepG2 cells - 16 hour (AID 1224885). Further: nearly all actives have a fitted effect of over 50% in size. Put shortly: (§4)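 Compound treatment began 5 h after plating HepG2 cells (600/well) with NanoLuc luciferase and prosubstrate. Plates stayed at 37 C for 40 h; luminescence was captured at six time points, 0 h through 40 h.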
Assay [6] is described as follows: qHTS RealTime-Glo MT Cell Viability Assay in HEK293 cells - 24 hour (AID 1224886). Further: nearly all actives have a fitted effect of over 50% in size. Further: potency means the concentration at half of the fitted maximal effect. An outline of the steps:
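Quantitative high-throughput screen of the Tox21 10K library in HEK293: cells and RealTime-Glo reagents plated together, compound added at 5 h, luminescence monitored through 40 h at 37 C.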
(In general: In qHTS, concentration-response curves come from the screen itself.)

Assay [7] in a line: qHTS RealTime-Glo MT Cell Viability Assay in HEK293 cells - 8 hour (AID 1224887). Further: nearly all actives have a fitted effect of over 50% in size. Further: potency means the concentration at half of the fitted maximal effect. Put shortly: as §1
The nature of assay [8]: A CellTox Green Cytotoxicity Assay to monitor cytotoxicity in HEK293 cells - 16 hour (AID 1224888). Further: nearly all actives have a fitted effect of over 35% in size. Put shortly:
as §2

A short description of assay [9]: qHTS RealTime-Glo MT Cell Viability Assay in HepG2 cells - 0 hour (AID 1224889). Further: nearly all actives have a fitted effect of over 50% in size. Put shortly:
as §4

Assay [10] is described as follows: A CellTox Green Cytotoxicity Assay to monitor cytotoxicity in HepG2 cells - 8 hour (AID 1224890). Further: nearly all actives have a fitted effect of over 45% in size. Put shortly:
as §3

The nature of assay [11]: qHTS assay to identify small molecule antagonists of the estrogen receptor alpha (ER-alpha) signaling pathway using the BG1 cell line in the presence of 0.1 nM 17-beta-estradiol - cell viability counter screen (AID 1259241). Further: nearly all actives have a fitted effect of over 40% in size. An outline of the steps: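 Cells were plated and left 24 hr, compounds in DMSO were pinned in, 17beta-estradiol was added to 0.1 nM final, and after 22 hr CellTiter-Fluor reagent was added for 30 min before fluorescence was read.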

Assay [12] can be described thus: qHTS assay to identify small molecule antagonists of the androgen receptor (AR) signaling pathway using the MDA cell line in the presence of 0.5 nM R1881 - cell viability counter screen (AID 1259242). Further: nearly all actives have a fitted effect of over 45% in size. An outline of the steps:
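Concentration-response screen of compounds for toxicity in MDA-kb2 reporter cells: 16 hr at 37C with 0.5 nM R1881, endpoint live-cell protease fluorescence measured in the reporter wells.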

Assay [13] can be described thus: qHTS assay to identify small molecule phospholipidosis (PLD) inducers (AID 1259344; active means well fitted curve in the direction sought with a large enough effect; an effect the other way counts as inactive or inconclusive). An outline of the steps: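 Phospholipid accumulation was scored by imaging: fixed, Hoechst-counterstained HepG2 cells stained with LipidTOX Red after 24 h compound exposure at 37 C. Read-outs were pit count and pit intensity per well or per cell, with amiodarone and DMSO controls.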

The nature of assay [14]: qHTS assay to identify small molecule HDAC inhibitors (AID 1259364).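 Further: wild-type HCT-116 cells with endogenous class I/II HDAC activity; top concentration of the series differs between compounds; nearly all actives have a fitted effect of over 45% in size.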 An outline of the steps: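 Screening used wild-type human colon HCT-116 cells incubated overnight, dosed with compounds for 2 hours, and assayed with a homogeneous luminogenic HDAC I/II reagent for 30 minutes at room temperature.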
A short description of assay [15]: qHTS assay to identify small molecule HDAC inhibitors - cell viability counter screen (AID 1259365). An outline of the steps:
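Counter screen in wild-type HCT-116 cells: compounds dissolved in DMSO are pin-transferred onto overnight-plated cells and left 2hr at 37C. ATP-based CellTiter-Glo luminescence then measures viable cells.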

A short description of assay [16]: qHTS assay to identify small molecule agonists of the sonic hedgehog signaling (Shh) pathway - cell viability counter screen (AID 1259366). Further: nearly all actives have a fitted effect of over 50% in size. Put shortly:
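Cells are plated at 2,000 per well and left 4hr at 37C, 5% CO2 before compound addition. After 23hr of treatment, CellTiter-Fluor reagent is added for 1hr at 37C and fluorescence is measured.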

A short description of assay [17]: qHTS assay to identify small molecule antagonists of the sonic hedgehog signaling (Shh) pathway - cell viability counter screen (AID 1259367). Further: nearly all actives have a fitted effect of over 55% in size. An outline of the steps:
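Viability was read by CellTiter-Fluor fluorescence in the same wells, reagent added 23 hr into compound treatment and incubated 1 hr at 37C. The 3T3 Gli1-Luc reporter cells (2,000/well) received conditioned medium after compound and ran 24 hr.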

The target in assay [18] is Estrogen receptor (Homo sapiens) (UniProt P03372). Put plainly: qHTS assay to identify small molecule antagonists of the estrogen receptor alpha (ER-alpha) signaling pathway using the BG1 cell line in the presence of 0.1 nM 17-beta-estradiol (AID 1259244). Further: nearly all actives have a fitted effect of over 50% in size. An outline of the steps:
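Compounds were tested against 0.1 nM (final) 17beta-estradiol in VM7Luc4E2 cells, which express full-length ER-alpha and an ERE-luciferase reporter; luminescence was recorded following 22 h exposure.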

Assay [19] can be described thus: A CellTox Green Cytotoxicity Assay to monitor cytotoxicity in HepG2 cells - 32 hour (AID 1224883). Further: nearly all actives have a fitted effect of over 50% in size. Put shortly:
as §3

The target of assay [20] is Androgen receptor (Homo sapiens) (UniProt P10275). Briefly: qHTS assay to identify small molecule antagonists of the androgen receptor (AR) signaling pathway using the MDA cell line in the presence of 0.5 nM R1881 (AID 1259243). Further: nearly all actives have a fitted effect of over 50% in size. Further: potency means the concentration at half of the fitted maximal effect. An outline of the steps:
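With R1881 held at 0.5 nM (final), compound effects on MMTV-luciferase expression in MDA-kb2 cells were scored by luminescence after a 16 hr, 37C incubation.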

Unmarked numbers belong to inactive results. Inconclusive results are not listed. Active and inactive are the calls of the source. Unless noted, the call rests on the fitted dose curve; in most records, active means well fitted curve in the direction sought with a large enough effect in the repeat runs; inconclusive means weak or mixed curves; inactive means no such curve, though single readings can be large; an effect the other way counts as inactive or inconclusive.

Sequence of Estrogen receptor (Homo sapiens) (P03372 whole entry, looked up): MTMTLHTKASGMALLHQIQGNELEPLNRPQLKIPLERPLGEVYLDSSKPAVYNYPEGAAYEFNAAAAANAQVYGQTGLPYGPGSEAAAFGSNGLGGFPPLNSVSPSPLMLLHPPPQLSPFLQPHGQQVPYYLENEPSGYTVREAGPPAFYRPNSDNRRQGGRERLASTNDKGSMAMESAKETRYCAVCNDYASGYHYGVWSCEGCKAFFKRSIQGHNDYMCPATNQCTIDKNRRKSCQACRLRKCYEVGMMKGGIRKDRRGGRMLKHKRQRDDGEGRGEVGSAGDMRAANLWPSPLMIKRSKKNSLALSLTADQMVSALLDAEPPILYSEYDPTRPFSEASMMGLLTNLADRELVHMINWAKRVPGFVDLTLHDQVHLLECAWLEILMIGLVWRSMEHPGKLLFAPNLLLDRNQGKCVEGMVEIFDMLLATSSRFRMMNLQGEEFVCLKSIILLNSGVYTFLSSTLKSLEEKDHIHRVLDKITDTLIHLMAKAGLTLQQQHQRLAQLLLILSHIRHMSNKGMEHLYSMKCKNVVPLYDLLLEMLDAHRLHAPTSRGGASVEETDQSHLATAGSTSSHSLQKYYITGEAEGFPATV
Sequence of Androgen receptor (Homo sapiens) (P10275 whole entry, looked up): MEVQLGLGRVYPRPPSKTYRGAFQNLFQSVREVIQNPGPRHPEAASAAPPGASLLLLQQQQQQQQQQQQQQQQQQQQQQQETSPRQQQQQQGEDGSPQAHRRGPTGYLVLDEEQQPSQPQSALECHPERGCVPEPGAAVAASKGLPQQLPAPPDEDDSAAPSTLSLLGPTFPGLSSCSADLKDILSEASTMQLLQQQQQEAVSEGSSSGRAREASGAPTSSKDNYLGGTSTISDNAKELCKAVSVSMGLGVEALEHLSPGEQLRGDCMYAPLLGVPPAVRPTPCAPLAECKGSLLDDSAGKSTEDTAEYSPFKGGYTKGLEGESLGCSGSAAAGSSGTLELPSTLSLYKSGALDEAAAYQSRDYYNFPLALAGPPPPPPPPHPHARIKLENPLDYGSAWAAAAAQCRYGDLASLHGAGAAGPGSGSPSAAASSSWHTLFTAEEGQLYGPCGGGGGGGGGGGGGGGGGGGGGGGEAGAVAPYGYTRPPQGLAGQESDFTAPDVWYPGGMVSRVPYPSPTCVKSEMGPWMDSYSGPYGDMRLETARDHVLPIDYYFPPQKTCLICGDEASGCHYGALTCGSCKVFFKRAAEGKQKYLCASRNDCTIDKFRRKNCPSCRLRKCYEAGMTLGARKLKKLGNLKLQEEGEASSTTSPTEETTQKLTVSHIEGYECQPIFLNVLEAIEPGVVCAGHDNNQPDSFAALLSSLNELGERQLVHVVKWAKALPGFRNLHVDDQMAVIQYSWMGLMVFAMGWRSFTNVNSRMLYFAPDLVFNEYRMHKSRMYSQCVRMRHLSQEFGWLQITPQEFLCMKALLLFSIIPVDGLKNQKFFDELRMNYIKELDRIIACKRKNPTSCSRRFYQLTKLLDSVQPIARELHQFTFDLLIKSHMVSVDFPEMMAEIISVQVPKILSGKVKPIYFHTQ

`COC(=O)CCc1ccc(OCC(O)CNC(C)C)cc1` (centres undefined): the Potency result in [1], in [2], in [4], in [6], in assay [7] and in assay [9] was “inactive” in each case. The Potency result in assay [11], in assay [14], in assay [16] and in [17] was “inactive” in each case. Also, the compound was called inactive in assay [3], in assay [5], in [8], in [10], in assay [12] and in [13]. Further, the compound was called inactive in [15].

For `CC1(C)S[C@@H]2[C@H](N=CN3CCCCCC3)C(=O)N2[C@H]1C(=O)O`, the Potency entry in assay [1], in [2], in assay [6], in assay [7], in assay [9] and in assay [11] was “inactive” in each case. Moreover, the Potency result in [18], in assay [14], in assay [16] and in assay [17] was “inactive” in each case. Also, the result in [3], in assay [5], in assay [8], in [10], in assay [12] and in assay [13] was inactive. For the same compound, the call in [15] was inactive.

Consider `Cc1ccc2c(c1)OCC(=O)CO2`, for which the Potency result in [1], in assay [2], in [4], in assay [6], in [7] and in assay [9] was “inactive” each time. Also, the Potency entry in assay [11], in [18], in assay [14], in [16] and in assay [17] was “inactive” throughout. Further, the compound was classed as inactive in assay [3], in [5], in assay [8], in [10], in [12] and in assay [15].

Consider `Cc1cccc(OCC(O)CNC(C)(C)C)c1C` (centres undefined), for which the Potency entry in assay [1], in assay [2], in assay [19], in assay [4], in assay [6] and in [7] was “inactive” throughout. Further, the Potency entry in assay [9], in [11], in assay [20], in assay [14], in [16] and in [17] was “inactive” each time. In addition, the outcome in assay [5], in assay [8], in assay [10], in assay [12] and in assay [15] was inactive.

`CCCN1C[C@H](CSC)C[C@@H]2c3cccc4[nH]cc(c34)C[C@H]21`: the Potency entry in [1], in [2], in assay [6], in assay [7], in assay [9] and in assay [11] was “inactive” throughout. Besides, the Potency entry in assay [18], in assay [16] and in [17] was “inactive” throughout. Moreover, the compound was called inactive in assay [3], in assay [5], in assay [8], in [10], in assay [13] and in assay [15].

On to `COC(=O)c1ccccc1C(=O)c1ccc(OCCN2CCCCC2)cc1`, for which the Potency entry in assay [1], in assay [2], in [4], in assay [6], in assay [7] and in [11] was “inactive” throughout. Moreover, the Potency entry in [18], in [14], in [16] and in assay [17] was “inactive” in each case. Further, the compound was called inactive in [3], in [5], in [8], in assay [10], in assay [12] and in assay [13]. Moreover, the result in [15] was inactive.

For the compound `CC(C)CCCCOC(=O)c1ccccc1C(=O)OCCCCC(C)C`, the Potency entry in [1], in assay [2], in assay [4], in assay [6], in assay [7] and in assay [9] was “inactive” throughout. Moreover, the Potency entry in assay [11], in assay [14], in assay [16] and in assay [17] was “inactive” each time. The compound was called inactive in assay [3], in assay [5], in assay [8], in assay [10], in assay [12] and in assay [15].

Take `CCCCNC1CC(C)(C)NC(C)(C)C1`: the Potency result in assay [1], in assay [2], in [4], in [6], in [7] and in [9] was “inactive” throughout. The Potency result in assay [11], in assay [18], in [14], in assay [16] and in assay [17] was “inactive” each time. Besides, the outcome in [3], in assay [5], in [8], in assay [10], in [12] and in assay [15] was inactive.

Consider `CC(=O)CCCCn1c(=O)c2c(ncn2C)n(C)c1=O`, for which the Potency entry in assay [1], in assay [2], in [19], in assay [4], in [6] and in assay [7] was “inactive” throughout. The Potency result in assay [9], in assay [11], in [18], in assay [14], in assay [16] and in assay [17] was “inactive” throughout. Besides, the compound was called inactive in assay [5], in assay [8], in assay [10], in assay [12], in assay [13] and in assay [15].

On to `O=C(O)c1ccc(Cl)cc1Cl`, for which the Potency result in assay [1], in assay [2], in [4], in assay [6], in [7] and in [9] was “inactive” each time. The Potency result in [11], in assay [18], in assay [14] and in assay [16] was “inactive” throughout. Also, the outcome in assay [3], in [5], in assay [8], in assay [10], in assay [12] and in [15] was inactive.

Regarding `CCCOC(OCCC)OCCC`, the Potency result in assay [1], in [2], in assay [4], in [6], in assay [7] and in [9] was “inactive” in each case. In addition, the Potency entry in assay [11], in assay [14] and in assay [16] was “inactive” each time. Further, the compound was called inactive in [3], in assay [5], in [8], in assay [10], in assay [12] and in assay [15].

Turning to `BrCc1cccc(Oc2ccccc2)c1`, the Potency entry in assay [1], in [2], in assay [4], in assay [6], in assay [7] and in assay [9] was “inactive” each time. Moreover, the Potency entry in [11], in assay [14], in [16] and in [17] was “inactive” each time. In addition, the result in [3], in [5], in [8], in assay [10], in [12] and in assay [15] was inactive. In [20], the Potency is 54.5 µM (active).

`NS(=O)(=O)c1cc2c(cc1Cl)CN(C1CCCCC1)C2=O`: the Potency result in [1], in assay [2], in assay [4], in assay [9], in [11] and in assay [20] was “inactive” in each case. For the same compound, the Potency result in [14], in [16] and in [17] was “inactive” throughout. In addition, the compound was called inactive in assay [3], in assay [5], in assay [8], in [10], in assay [12] and in assay [15]. Also, the Potency in assay [6] and in assay [7] was 9.52 µM (active) in each case.

As for `FC(F)(F)c1ccccc1-n1ccnc1`, the Potency entry in [1], in [2], in assay [4], in assay [6], in assay [7] and in assay [9] was “inactive” each time. The Potency entry in assay [11], in assay [14], in assay [16] and in [17] was “inactive” throughout. The compound was classed as inactive in assay [3], in [5], in [8], in assay [10], in assay [12] and in assay [13]. The call in assay [15] was inactive.

On to `COc1ccc2nc(SCc3ncc(C)c(OC)c3C)[nH]c2c1`, for which the Potency result in assay [1], in assay [2], in assay [19], in assay [4], in [9] and in assay [11] was “inactive” in each case. In addition, the Potency result in assay [20], in assay [18], in [14], in [16] and in assay [17] was “inactive” throughout. Besides, the compound was called inactive in assay [5], in assay [8], in assay [10], in assay [12] and in assay [15].
